# Source: PubChem BioAssay (NCATS)
# Inconclusive results are not listed. Activity calls are given as the source filed them. Unless noted, the rule behind the calls is not given here.
# Experiments:
# [1] = qHTS profiling of the MIPE4 collection as inhibitors of Plasmodium falciparum (3D7) proliferation (AID 743344);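 note: scaled between DMSO vehicle wells and 0.29 µM artemisinin as full inhibition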; details: P. falciparum 3D7 in erythrocytes, SYBR Green DNA fluorescence, 72 h; at 28.5 µM unless noted
# How it was run: (§1)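 Parasite DNA was quantified by SYBR Green I fluorescence (ex 485, em 535 nm) after overnight lysis in saponin/Triton buffer at room temperature. Cultures at 0.3% parasitemia and 2.5% hematocrit were first exposed to compound for 72 h at 37 C; signals were normalised to artemisinin (0.29 uM) and vehicle wells.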
# [2] = qHTS profiling of the MIPE4 collection as inhibitors of Plasmodium falciparum (DD2) proliferation (AID 743345); details: P. falciparum Dd2 in erythrocytes, SYBR Green DNA, 72 h; at 28.5 µM unless noted
# How it was run: as §1
# [3] = qHTS profiling of the MIPE4 collection as inhibitors of Plasmodium falciparum (DD2) proliferation (Rep 2) (AID 743346); details: P. falciparum Dd2 in erythrocytes, SYBR Green DNA, 72 h; at 28.5 µM unless noted
# How it was run: as §1
# [4] = qHTS profiling of the MIPE4 collection as inhibitors of Plasmodium falciparum (HB3) proliferation (AID 743347);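 note: plate controls were DMSO vehicle wells for no effect and artemisinin wells for full effect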; details: P. falciparum HB3 in erythrocytes, SYBR Green DNA, 72 h; at 28.5 µM unless noted
# How it was run: as §1
# [5] = High-throughput drug toxicity screening in the BPDCN cell line Gen2.2 (AID 1224824); details: Gen2.2 BPDCN cells; at 45.8 µM (top of the series) unless noted;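 note: cells exposed to compounds for 48 h before reading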
# How it was run: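 Seed 500 exponentially growing Gen2.2 cells/well; add compounds by pin tool; incubate 48 h, 37 °C, 5% CO2; add CellTiter-Glo, 15 min RT; read luminescence. % activity vs DMSO (100%) and bortezomib (0%).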
# [6] = High-throughput drug toxicity screening in the BPDCN cell line Cal-1 (AID 1224825); details: Cal-1 BPDCN cell viability, qHTS; at 45.8 µM (top of the series) unless noted
# How it was run: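 Viability of the BPDCN line Cal-1 is measured as ATP-based luminescence (CellTiter-Glo) following 48 h incubation with compounds. Percent activity uses DMSO-treated wells as 100% and 9.2 uM bortezomib as 0%.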
# [7] = qHTS assay for measurement of the activity of small molecule inhibitors on Zika virus induced Caspase-3 activity in human iPSC derived neural progenitor cells (hNPCs) (AID 1224857; active = well fitted inhibition curve with a large enough effect; note: nearly all actives have a fitted effect of over 65% in size; note: potency is the fitted concentration of half-maximal effect)
# How it was run: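 Zika virus (2 FFU/cell) infection of human iPSC-derived NPCs, 6 h, following 1 h compound preincubation. Read-out: Caspase-Glo 3/7 luminescence.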
# [8] = qHTS assay for measurement of the activity of small molecule inhibitors on Zika virus induced Caspase-3 activity in human astrocytoma cells (AID 1224859; active = well fitted inhibition curve with a large enough effect;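 note: plate controls were ZIKV-infected untreated cells for no effect and uninfected cells for full effect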)
# How it was run: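 Caspase activation in ZIKV-infected SNB-19 cells (2 FFU/cell, 6 h) measured by Caspase-Glo 3/7 luminescence after 30 min RT; compound pre-incubated 1 h; normalised to uninfected and infected controls.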
# [9] = qHTS Screen of the MIPE 4.0 Collection Against Ewings Sarcoma (RDES) (AID 1259252; active = well fitted inhibition curve with a large enough effect; note: nearly all actives have a fitted effect of over 35% in size; note: potency is the fitted concentration of half-maximal effect)
# How it was run: (§2)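 Compound titrations go onto adherent log-phase cells 4 h after seeding, incubate 48 h at 37C, then CellTiter-Glo luminescence reports viability relative to DMSO and cell-free controls.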
# [10] = qHTS Screen of the MIPE 4.0 Collection Against Ewings Sarcoma (TC71) (AID 1259253; active = well fitted inhibition curve with a large enough effect; note: nearly all actives have a fitted effect of over 40% in size; note: potency is the fitted concentration of half-maximal effect)
# How it was run: as §2
# [11] = qHTS Screen of the MIPE 4.0 Collection Against Ewings Sarcoma (EW8) (AID 1259255; active = well fitted inhibition curve with a large enough effect; note: nearly all actives have a fitted effect of over 35% in size; note: potency is the fitted concentration of half-maximal effect;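 for viability: 100% = DMSO-treated cells and 0% = medium-only wells without cells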)
# How it was run: as §2
SMILES,"parasite growth, % of DMSO control [1]","parasite growth remaining, % of DMSO control (lower = more inhibition) [2]","parasite growth, % of control (lower = inhibition) [3]","growth, % of control [4]","cell viability, % of control (lower = more cytotoxic) [5]",viability (% of control) [6],Potency [7],Potency [8],Potency [9],Potency [10],Potency [11]
COC(=O)C=CC(=O)OC,76.2%,97.5%,71.3%,96.5%,35.4%,101%,inactive,inactive,8.33 µM (active),18.7 µM (active),26.4 µM (active)
Cc1cncc2cccc(S(=O)(=O)N3CCCN(C(=O)CN)C[C@@H]3C)c12,85.8%,89.9%,51%,101%,35.1%,36.2%,inactive,inactive,8.33 µM (active),14.8 µM (active),2.64 µM (active)
CCN(CC)Cc1ccc2cc(COC(=O)Nc3ccc(C(=O)NO)cc3)ccc2c1,4.38%,6.93%,6.48%,7.88%,8.65%,4.07%,inactive,inactive,0.743 µM (active),0.662 µM (active),0.526 µM (active)
O=C1c2c(O)cccc2[C@@H]([C@@H]2O[C@H](CO)[C@@H](O)[C@H](O)[C@H]2O)c2cc(CO)cc(O)c21,96.2%,95.6%,80.5%,99.2%,185%,123%,inactive,inactive,inactive,inactive,inactive
CC(=O)O[C@]1(C(C)=O)CC[C@H]2[C@@H]3C=C(C)C4=CC(=O)CC[C@]4(C)[C@@H]3CC[C@@]21C,23.2%,73.4%,18.8%,10.6%,5.55%,3.38%,inactive,inactive,3.32 µM (active),4.18 µM (active),7.43 µM (active)
Cc1cnc(Nc2ccc(N3CCN(C)CC3)cc2)nc1Nc1cccc(S(=O)(=O)NC(C)(C)C)c1,5.3%,8.81%,12.4%,3.11%,2.75%,1.93%,inactive,inactive,2.64 µM (active),2.64 µM (active),2.09 µM (active)
C[C@@H](Oc1ccc2[nH]nc(C=Cc3cnn(CCO)c3)c2c1)c1c(Cl)cncc1Cl,5.43%,8.67%,16.4%,5.78%,8.4%,6.51%,inactive,inactive,3.32 µM (active),0.662 µM (active),0.418 µM (active)
NC(=NCCCCCCN=C(N)N=C(N)Nc1ccc(Cl)cc1)N=C(N)Nc1ccc(Cl)cc1,12.4%,6.46%,22%,6.76%,6.22%,2.49%,inactive,inactive,2.96 µM (active),4.18 µM (active),9.35 µM (active)
O=C(O)c1ccc(Nc2ncc3c(n2)-c2ccc(Cl)cc2C(c2c(F)cccc2F)=NC3)cc1,56.9%,82.8%,44%,52.9%,41.7%,18.2%,inactive,inactive,1.05 µM (active),0.833 µM (active),0.296 µM (active)
CC(C=CC(=O)NO)=C[C@@H](C)C(=O)c1ccc(N(C)C)cc1,5.14%,7.38%,9.43%,3.58%,2.63%,2.32%,inactive,inactive,0.526 µM (active),0.743 µM (active),0.187 µM (active)
Cn1cnc2c(F)c(Nc3ccc(Br)cc3F)c(C(=O)NOCCO)cc21,86.6%,88%,76.8%,84.6%,4.85%,56.4%,inactive,inactive,inactive,inactive,inactive
Oc1ccc([C@@H]2Oc3ccc(O)cc3[C@@H]3CCC[C@@H]32)cc1,43.6%,90.8%,47%,81.1%,90.8%,14.4%,inactive,inactive,18.7 µM (active),26.4 µM (active),10.5 µM (active)
CC(C)(C)[N+]([O-])=Cc1ccc(S(=O)(=O)O)cc1S(=O)(=O)O,102%,92.1%,85.8%,63%,133%,111%,inactive,inactive,inactive,inactive,inactive
CN(C)c1ccc(C(=O)NCCCCCCC(=O)NO)cc1,5.09%,7.09%,8.85%,2.69%,15.8%,4.88%,inactive,inactive,0.662 µM (active),0.59 µM (active),0.526 µM (active)
CC[C@@]1([C@@H]2O[C@@H]([C@H]3O[C@@](O)(CO)[C@H](C)C[C@H]3C)C[C@H]2C)CC[C@H]([C@]2(C)CC[C@]3(C[C@H](O)[C@@H](C)[C@@H]([C@@H](C)[C@@H](OC)[C@H](C)C(=O)O)O3)O2)O1,5.35% [at 9.64 µM],5.25% [at 9.64 µM],9.17% [at 9.64 µM],3.89% [at 9.64 µM],27.8% [at 23.2 µM],65.7% [at 23.2 µM],inactive,inactive,0.257 µM (active),0.257 µM (active),0.162 µM (active)
C=Cc1c(C)c2cc3nc(cc4[nH]c(cc5nc(cc1[nH]2)C(C)=C5CCC(=O)O)c(CCC(=O)OC)c4C)[C@@]1(C)C3=CC=C(C(=O)OC)[C@H]1C(=O)OC,3.3%,5.89%,6.94%,4.7%,5.48%,3.29%,inactive,inactive,0.0418 µM (active),0.0833 µM (active),0.118 µM (active)
COc1cc(C[C@@H](CO)[C@H](CO)Cc2ccc(O)c(OC)c2)ccc1O,90.4%,100%,80.4%,96.5%,55.1%,23.4%,inactive,inactive,0.209 µM (active),0.372 µM (active),0.743 µM (active)
COc1cc2c(cc1O)CCC1C2CC[C@@]2(C)C1CC[C@@H]2O (some centres not stated),79.6%,94.6%,67%,59.7%,95.2%,10.9%,inactive,inactive,7.43 µM (active),2.64 µM (active),3.32 µM (active)
FC(F)(F)c1ccc(Nc2nc3ccc(Oc4ccnc(-c5ncc(C(F)(F)F)[nH]5)c4)cc3[nH]2)cc1,6.13%,48.6%,15.3%,7.1%,14.5%,24.9%,inactive,inactive,11.8 µM (active),13.2 µM (active),11.8 µM (active)
CON=C(C(=O)N[C@@H]1C(=O)N2C(C(=O)O)=C(CSC(=O)c3ccco3)CS[C@H]12)c1csc(N)n1,88.2%,101%,71%,53.4%,7.56%,8.07%,inactive,inactive,inactive,inactive,inactive
CC(C(C)N1CC(=O)NC(=O)C1)N1CC(=O)NC(=O)C1 (configuration not stated),88.4%,80.3%,105%,98.2%,158%,27.4%,inactive,inactive,0.743 µM (active),0.59 µM (active),0.743 µM (active)
O=C(Nc1nnc(-c2ccco2)o1)c1cc(-c2ccccc2)nc2ccccc12,51.6%,94.4%,42.6%,18.7%,42.4%,17.3%,inactive,inactive,16.6 µM (active),16.6 µM (active),23.5 µM (active)
O=C(O)[C@H](CC(=O)N1C[C@@H]2CCCC[C@H]2C1)Cc1ccccc1,71.6%,103%,–,57.9%,133%,89.5%,23.5 µM (active),inactive,inactive,inactive,inactive
c1ccc(CNc2nc(NCc3ccccc3)c3ccccc3n2)cc1,5.75%,–,10.1%,8.52%,6.1%,2.67%,inactive,inactive,20.9 µM (active),26.4 µM (active),20.9 µM (active)
C[C@H]1COc2c(N3CCN(C)CC3)c(F)cc3c(=O)c(C(=O)O)cn1c23,49.9%,–,49.2%,60.4%,160%,100%,inactive,inactive,inactive,inactive,inactive
